Hit rate of the full screen: of about 39,000 compounds, about 3,300 (8.5%) were called active. What follows is part of a selection rich in actives, with near analogues and random picks from the rest.

The test system of the assay is HepG2. The assay is described as follows: cytotoxicity call (relative viability < 0.9). The note with it: 10 µM.
As to `C[C@@H]1CCCCO[C@H](CN(C)S(=O)(=O)c2ccccc2)[C@@H](C)CN([C@@H](C)CO)C(=O)c2cc(NC(=O)Nc3ccc(F)cc3)ccc2O1`, the cytotoxicity call was “inactive”. Regarding `Cc1ccc(S[C@H](C)C(=O)c2ccc(C)c(Cl)c2)cc1`, the cytotoxicity call was “inactive”. Then `Cc1noc(C)c1NC(=O)N(C)C[C@H]1Oc2ccc(NS(C)(=O)=O)cc2C(=O)N([C@H](C)CO)C[C@H]1C`, with “inactive”. With `COc1ccc(S(=O)(=O)Nc2ccc3c(c2)C(=O)N([C@H](C)CO)C[C@H](C)[C@H](CN(C)S(=O)(=O)c2c(C)noc2C)O3)cc1` the entry was “inactive”. With `COc1ccc(S(=O)(=O)N(C)C[C@@H]2Oc3ccc(NC(=O)Cn4cnnn4)cc3CC(=O)N([C@H](C)CO)C[C@H]2C)cc1`, the cytotoxicity call was “inactive”. As to `Cc1ccc(S(=O)(=O)Nc2ccc3c(c2)C(=O)N([C@@H](C)CO)C[C@H](C)[C@@H](CN(C)Cc2ccc(-c4ccccc4)cc2)O3)cc1`, the cytotoxicity call was “inactive”.

Regarding `CC(C)N1C[C@@H](C)[C@H](CN(C)Cc2ccc(Oc3ccccc3)cc2)Oc2c(C(=O)Nc3ccncc3)cccc2C1=O`, the cytotoxicity call was “inactive”. With `N=C(N)NCCNS(=O)(=O)c1cccc2cnccc12` the entry was “active”; with `C[C@H]1CN([C@@H](C)CO)C(=O)c2cccc(NC(=O)c3ccc(-c4nccs4)cc3)c2O[C@H]1CN(C)C(=O)Nc1cccc2ccccc12`, “inactive”.

In the case of `C[C@@H]1CN([C@@H](C)CO)C(=O)c2cc(NC(=O)Nc3ccc(F)cc3)ccc2O[C@H]1CN(C)Cc1ccc(Cl)c(Cl)c1`, the cytotoxicity call is “inactive”. Then `C[C@H]1CCCCO[C@@H](CN(C)C(=O)Nc2cccc3ccccc23)[C@@H](C)CN([C@@H](C)CO)C(=O)c2cc(NC(=O)C3CCCCC3)ccc2O1`, with “inactive”. As for `C[C@@H]1CN([C@@H](C)CO)C(=O)Cc2cc(NC(=O)Nc3ccc(C(F)(F)F)cc3)ccc2O[C@@H]1CN(C)Cc1ccc(C(=O)O)cc1`, the cytotoxicity call is “inactive”. Then `C[C@@H]1CN([C@H](C)CO)S(=O)(=O)c2ccc(-c3cccc(C#N)c3)cc2O[C@H]1CN(C)C(=O)c1cccnc1`, with “inactive”; and `C[C@@H]1CN([C@@H](C)CO)C(=O)Cc2cc(NC(=O)Nc3ccccc3)ccc2O[C@@H]1CN(C)Cc1ccc(C(=O)Nc2ccccc2N)cc1`, with “inactive”. With `COCC(=O)N1CC[C@]2(CC1)CN([C@H](CO)c1c2c2ccc(cc2n1C)OC)C(=O)Cc1ccccc1` the entry was “active”; with `C[C@@H]1CN([C@H](C)CO)C(=O)c2cc(NC(=O)Nc3ccc(C(F)(F)F)cc3)ccc2O[C@@H](C)CCCCO[C@@H]1CN(C)Cc1ccc(Cl)c(Cl)c1`, “inactive”; with `C[C@@H]1CN([C@@H](C)CO)C(=O)c2cccc(NS(C)(=O)=O)c2O[C@@H]1CN(C)C(=O)Nc1ccc(F)cc1`, “inactive”. With `C[C@@H]1CN([C@@H](C)CO)C(=O)c2cc(NC(=O)NC3CCCCC3)ccc2O[C@H]1CN(C)Cc1ccc(-c2ccccc2)cc1` the entry was “inactive”. In the case of `CC(C)NC(=O)N(C)C[C@H]1Oc2ccc(NS(=O)(=O)c3ccc(Cl)cc3)cc2C(=O)N([C@H](C)CO)C[C@@H]1C`, the cytotoxicity call is “inactive”. Then `COc1cc(CN2CCC(C(=O)N[C@@H](c3ccc(-c4ccccc4)cc3)c3cnccn3)CC2)cc(OC)c1`, with “active”; and `COCC(=O)N1C[C@H](C)[C@H](OC)CN(C)C(=O)c2ccc(NC(=O)Nc3ccccc3)cc2OC[C@H]1C`, with “inactive”; and `C[C@@H]1CN([C@@H](C)CO)C(=O)c2cc(NS(=O)(=O)c3cn(C)cn3)ccc2O[C@@H]1CN(C)CC1CC1`, with “inactive”. Regarding `COCC(=O)Nc1ccc2c(c1)OC[C@@H](C)N(C(=O)Cc1ccccn1)C[C@H](C)[C@@H](OC)CN(C)C2=O`, the cytotoxicity call is “inactive”.

As for `Cc1nc2c(=O)n(C)c(=O)n(C)c2nc1Cl`, the cytotoxicity call was “active”. Then `C[C@@H]1CN([C@H](C)CO)C(=O)CCCn2cc(nn2)CO[C@H]1CN(C)Cc1cccc2c1OCCCO2`, with “inactive”; and `COC(=O)[C@H]1CCCNC1=O`, with “inactive”. Then `O=C(CCCCCCC(=O)Nc1ccc([C@H]2O[C@@H](CSc3ccncc3)C[C@@H](c3ccccc3)O2)cc1)NO`, with “inactive”; and `C[C@@H]1CCCCO[C@@H](CN(C)C(=O)Nc2ccc3c(c2)OCO3)[C@@H](C)CN([C@H](C)CO)C(=O)c2cc(NS(=O)(=O)c3ccc(F)cc3)ccc2O1`, with “inactive”; and `C=CCC[C@H](Cc1ccc(F)cc1)C(=O)OC[C@@H](NC(=O)[C@H](CC=C)CC(=O)N(CCO)Cc1ccccc1)C(C)(C)C`, with “inactive”.

On to `O=C(C[C@@H]1CC[C@H]2[C@@H](COC[C@@H](O)CN2C(=O)Nc2ccc(Cl)cc2)O1)NC1Cc2ccccc2C1`, for which the cytotoxicity call was “inactive”. Then `COc1ccc(CN(C)C[C@H]2Oc3ccc(NC(=O)Nc4cccc5ccccc45)cc3CC(=O)N([C@@H](C)CO)C[C@@H]2C)cc1`, with “active”; and `COc1ccc(CC[C@@H](OC(=O)[C@H]2CCCCN2C(=O)Cc2ccccc2)c2cccc(OCC(=O)O)c2)cc1OC`, with “active”. Then `O=C1CC[C@H](C(=O)N2CCCCC2)N1`, with “inactive”.

Regarding `COc1oc(C(=O)NC2CCCCC2)c(-c2ccc(Cl)cc2)c1S(=O)(=O)c1ccc(Br)cc1`, the cytotoxicity call was “inactive”. Consider `COS(=O)(=O)[O-].COc1cc(N)cn[n+]1-c1ccccc1`, for which the cytotoxicity call was “active”.

For the compound `COc1ccc(NC(=O)Nc2ccc3c(c2)C(=O)N([C@@H](C)CO)C[C@H](C)[C@@H](CN(C)C(=O)Nc2c(C)noc2C)OCCCC[C@H](C)O3)cc1`, the cytotoxicity call was “inactive”. Then `C[C@H](CO)N1C[C@H](C)[C@@H](CN(C)C(=O)Nc2ccccc2)Oc2ccc(NC(=O)Cn3cnnn3)cc2C1=O`, with “inactive”; and `C[C@@H]1CCCCO[C@H](CN(C)Cc2ccc3c(c2)OCO3)[C@H](C)CN([C@H](C)CO)C(=O)c2cc(NC(=O)c3ccccc3)ccc2O1`, with “inactive”. With `CC1(C)CC(NC(=O)c2ccc(Cl)c(S(=O)(=O)N(Cc3ccccc3)c3ccccc3)c2)CC(C)(C)N1` the entry was “active”.

Regarding `O=C(/C=C/c1cccc(-c2cn(CC(=O)N3CCC4(CC3)C(=O)NCN4c3ccccc3)nn2)c1)NO`, the cytotoxicity call was “inactive”. With `CC(C)NC(=O)N(C)C[C@H]1Oc2ccc(NC(=O)Nc3ccc4c(c3)OCO4)cc2C(=O)N([C@@H](C)CO)C[C@@H]1C` the entry was “inactive”.

With `CC(=O)Oc1cc2c(c(C)c1OC(C)=O)CC=C1[C@@]2(C)CC[C@@]2(C)[C@H]3C[C@](C)(C(=O)O)CC[C@]3(C)CC[C@]12C`, the cytotoxicity call was “active”. For `O=S1(=O)CC[C@H](N2CCOCC2)C1`, the cytotoxicity call was “inactive”.

`C[C@H](CO)N1C[C@H](C)[C@@H](CN(C)C(=O)c2ccccc2)OCCCC[C@H](C)Oc2ccc(NC(=O)CCC(F)(F)F)cc2C1=O`: the cytotoxicity call is “inactive”. Consider `C[C@H](CO)N1C[C@H](C)[C@H](CN(C)C(=O)c2ccccc2)Oc2cc(C#C[C@@H](C)O)ccc2S1(=O)=O`, for which the cytotoxicity call is “inactive”. Then `COc1ccc(NC(=O)N(C)C[C@@H]2OCCCC[C@@H](C)Oc3ccc(NC(=O)C4CCCCC4)cc3C(=O)N([C@H](C)CO)C[C@H]2C)cc1`, with “inactive”; and `C[C@@H]1CCCCO[C@@H](CN(C)C(=O)Nc2ccccc2)[C@@H](C)CN([C@H](C)CO)C(=O)c2cc(NS(=O)(=O)c3ccc(Cl)cc3)ccc2O1`, with “inactive”; and `COc1ccccc1S(=O)(=O)N(C)C[C@H]1OCc2cn(nn2)CCCC(=O)N([C@@H](C)CO)C[C@@H]1C`, with “inactive”. Then `COc1ccc(NC(=O)N(C)C[C@H]2Oc3ncc(C#CC(C)C)cc3C(=O)N([C@H](C)CO)C[C@H]2C)cc1`, with “inactive”; and `COc1ccc([Si](C)(C)[C@@H]2[C@@H](CCO)O[C@]3(C(=O)N(Cc4ccccc4)c4ccc(N5CCCCC5=O)cc43)[C@H]2C)cc1`, with “inactive”. Then `C[C@H]1CN([C@@H](C)CO)C(=O)Cc2cc(NC(=O)Cc3cn(C)c4ccccc34)ccc2O[C@@H]1CN(C)S(C)(=O)=O`, with “inactive”; and `CO[C@H]1C[C@@H]2CC[C@@H](C)[C@@](O)(O2)C(=O)C(=O)N2CCCC[C@H]2C(=O)O[C@H]([C@H](C)C[C@@H]2CC[C@@H](OC(=O)C(C)(CO)CO)[C@H](OC)C2)CC(=O)[C@H](C)/C=C(\C)[C@@H](O)[C@@H](OC)C(=O)[C@H](C)C[C@H](C)/C=C/C=C/C=C/1C`, with “inactive”; and `C[C@@H]1CN([C@H](C)CO)C(=O)c2cc(NC(=O)Nc3ccc(C(F)(F)F)cc3)ccc2O[C@@H]1CN(C)Cc1ccc(C(F)(F)F)cc1`, with “active”. For the compound `C[C@@H]1CCCCO[C@H](CN(C)Cc2ccncc2)[C@H](C)CN([C@@H](C)CO)C(=O)c2cc(NC(=O)Nc3cccc4ccccc34)ccc2O1`, the cytotoxicity call is “active”. Turning to `C[C@@H]1CCCCO[C@H](CN(C)Cc2ccncc2)[C@H](C)CN([C@H](C)CO)C(=O)c2cc(NS(=O)(=O)c3ccc(Cl)cc3)ccc2O1`, the cytotoxicity call is “inactive”. Then `C[C@@H]1CN([C@@H](C)CO)C(=O)c2cc(NC(=O)C3CCCCC3)ccc2O[C@@H](C)CCCCO[C@H]1CN(C)C(=O)Nc1cccc2ccccc12`, with “inactive”.

Regarding `C[C@@H]1CN([C@H](C)CO)C(=O)Cc2cc(NC(=O)Cc3ccccc3)ccc2O[C@@H]1CN(C)S(=O)(=O)c1ccccc1`, the cytotoxicity call is “inactive”. Then `C=C(/C=C\CNS(=O)(=O)c1ccc(C)cc1)[C@H](O)[C@H]1CCCN1S(=O)(=O)c1ccccc1[N+](=O)[O-]`, with “inactive”.

In the case of `Nc1nc(=O)c2ncn(COC(CO)CO)c2[nH]1`, the cytotoxicity call was “inactive”.

In the case of `C[C@@H]1CN([C@H](C)CO)C(=O)c2cccc(NS(=O)(=O)c3cccs3)c2O[C@@H]1CN(C)S(=O)(=O)c1cn(C)cn1`, the cytotoxicity call was “inactive”. Then `COc1ccccc1-c1ccc2c(c1)O[C@@H](CN(C)C(=O)c1ccncc1)[C@@H](C)CN([C@@H](C)CO)S2(=O)=O`, with “inactive”.

Consider `C[C@@H]1CN([C@@H](C)CO)C(=O)Cc2cc(NC(=O)Nc3ccc(F)cc3)ccc2O[C@H]1CN(C)C(=O)Nc1ccc(C(F)(F)F)cc1`, for which the cytotoxicity call is “inactive”. Then `C[C@@H]1CCCCO[C@@H](CN(C)S(=O)(=O)c2cccs2)[C@H](C)CN([C@H](C)CO)C(=O)c2cc(NS(=O)(=O)c3ccc(Cl)cc3)ccc2O1`, with “active”; and `C[C@@H]1CN([C@@H](C)CO)S(=O)(=O)c2ccc(C#Cc3ccccc3F)cc2O[C@@H]1CN(C)C(=O)c1ccc2c(c1)OCO2`, with “active”. With `C[C@H](CO)N1C[C@H](C)[C@H](CN(C)Cc2ccc(C(F)(F)F)cc2)OCCCC[C@H](C)Oc2ccc(NC(=O)CCCN(C)C)cc2C1=O`, the cytotoxicity call was “active”. Then `C[C@@H]1CCCCO[C@@H](CN(C)Cc2ccc(C(=O)O)cc2)[C@@H](C)CN([C@H](C)CO)C(=O)c2cc(NC(=O)C3CCCCC3)ccc2O1`, with “inactive”; and `COc1ccc(CN(C)C[C@H]2OCCCC[C@@H](C)Oc3ccc(NC(=O)CCC(F)(F)F)cc3C(=O)N([C@H](C)CO)C[C@H]2C)cc1`, with “inactive”.

These data come from the antibiotic and cytotoxicity screens of Wong et al. (2023).
